Where “and” joins values, the source holds several entries; their conditions need not be identical. Equal entries are not always repeated. Some structures have more than one record in an assay (separate samples or runs), and their calls can disagree. Calls of active or inactive are those of the source. Unless noted, the call rests on the fitted dose curve; in most records, active means well fitted curve in the direction sought with a large enough effect in the repeat runs; inconclusive means weak or mixed curves; inactive means no such curve, though single readings can be large; an effect the other way counts as inactive or inconclusive.
Columns and labels:
[1] = qHTS assay to identify small molecule antagonists of the thyroid receptor (TR) signaling pathway - cell viability counter screen (AID 743064); further: nearly all actives have a fitted effect of over 50% in size; further: potency means the concentration at half of the fitted maximal effect
Outline: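 Plate GH3.TRE-Luc cells; incubate 4 h at 37 °C; add compound, then T3 to 1 nM final; incubate 23.5 h; add CellTiter-Fluor; incubate 30 min at 37 °C, 5% CO2; read fluorescence.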

[2] = qHTS assay to identify small molecule antagonists of the thyroid receptor (TR) signaling pathway (AID 743065); further: nearly all actives have a fitted effect of over 55% in size; further: potency means the concentration at half of the fitted maximal effect
Outline: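 Antagonism measured as loss of luciferase signal in GH3 cells stably carrying a TRE-luciferase reporter, co-treated with compound and T3 (1 nM final) for 23.5 h at 37 C. Viability was read in the same well by CellTiter-Fluor.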

[3] = system: thyroid hormone receptor (rat, GH3 cells); test: qHTS assay to identify small molecule agonists of the thyroid receptor (TR) signaling pathway (AID 743066; calls by dose curve; further: potency means the concentration at half of the fitted maximal effect)
[4] = target: Estrogen receptor (Homo sapiens) (UniProt P03372); test: qHTS assay to identify small molecule antagonists of the estrogen receptor alpha (ER-alpha) signaling pathway (AID 743069; active means well fitted curve in the direction sought with a large enough effect in the signal ratio in the repeat runs, not every such curve was filed as active; inconclusive means weak or mixed curves, or effect the other way; inactive means no such curve, though single readings can be large or run the other way; the % refers to the signal ratio; further: potency means the concentration at half of the fitted maximal effect)
Estrogen receptor (Homo sapiens), sequence (P03372 whole entry, looked up): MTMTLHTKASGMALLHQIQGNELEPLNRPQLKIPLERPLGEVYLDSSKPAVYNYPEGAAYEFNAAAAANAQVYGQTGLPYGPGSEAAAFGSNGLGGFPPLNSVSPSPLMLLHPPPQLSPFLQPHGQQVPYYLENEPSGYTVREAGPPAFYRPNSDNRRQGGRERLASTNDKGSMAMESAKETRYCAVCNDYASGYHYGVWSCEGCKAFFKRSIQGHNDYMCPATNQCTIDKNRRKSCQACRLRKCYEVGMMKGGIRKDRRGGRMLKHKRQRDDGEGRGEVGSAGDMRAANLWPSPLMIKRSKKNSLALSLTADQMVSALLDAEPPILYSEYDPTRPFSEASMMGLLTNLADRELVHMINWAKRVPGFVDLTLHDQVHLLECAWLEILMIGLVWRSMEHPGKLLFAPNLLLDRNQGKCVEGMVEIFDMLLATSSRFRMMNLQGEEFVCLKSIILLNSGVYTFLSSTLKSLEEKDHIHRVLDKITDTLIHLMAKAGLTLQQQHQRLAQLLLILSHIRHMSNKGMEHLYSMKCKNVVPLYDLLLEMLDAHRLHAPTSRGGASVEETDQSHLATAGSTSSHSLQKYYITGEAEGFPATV
Outline: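 Compound effects are measured against 17beta-estradiol stimulation in HEK293 cells with a UAS-controlled beta-lactamase reporter for ER-alpha. Exposure lasts 18 hr at 37C; LiveBLAzer B/G FRET substrate follows for 2 hr at room temperature.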

[5] = qHTS assay to identify small molecule antagonists of the estrogen receptor alpha (ER-alpha) signaling pathway - cell viability counter screen (AID 743074; calls by dose curve;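 further: HEK293 cells carrying ER-alpha-UAS-bla reporter stimulated with 17beta-estradiol; nearly all actives have a fitted effect of over 45% in size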; further: potency means the concentration at half of the fitted maximal effect)
[6] = target: Estrogen receptor (Homo sapiens) (UniProt P03372); test: qHTS assay to identify small molecule agonists of the estrogen receptor alpha (ER-alpha) signaling pathway (AID 743075; calls by dose curve)
[7] = target: Estrogen receptor (Homo sapiens) (UniProt P03372); test: qHTS assay to identify small molecule agonists of the estrogen receptor alpha (ER-alpha) signaling pathway using the BG1 cell line (AID 743079); further: nearly all actives have a fitted effect of over 20% in size; further: potency means the concentration at half of the fitted maximal effect
[8] = qHTS assay to identify small molecule antagonists of the estrogen receptor alpha (ER-alpha) signaling pathway using the BG1 cell line (AID 743080; calls by dose curve;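 further: BG1 cells stimulated with 17beta-estradiol alongside compound; nearly all actives have a fitted effect of over 25% in size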; further: potency means the concentration at half of the fitted maximal effect)
Outline: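 Endogenous full-length ER-alpha in BG1-Luc-4E2 cells drives a stably integrated 4×ERE luciferase gene; compounds were tested against 17beta-estradiol over 21.5 h, with luminescence and multiplexed viability fluorescence recorded.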

[9] = qHTS assay to identify small molecule antagonists of the estrogen receptor alpha (ER-alpha) signaling pathway using the BG1 cell line - cell viability counter screen (AID 743081);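 further: compound given together with 17beta-estradiol as the ER stimulus; series mostly up to about 70 µM; nearly all actives have a fitted effect of over 45% in size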
Aromatase (Homo sapiens) = Aromatase (Homo sapiens) (UniProt P11511); test: qHTS assay to identify aromatase inhibitors (AID 743083); further: nearly all actives have a fitted effect of over 55% in size; further: potency means the concentration at half of the fitted maximal effect
Aromatase (Homo sapiens), sequence (P11511 whole entry, looked up): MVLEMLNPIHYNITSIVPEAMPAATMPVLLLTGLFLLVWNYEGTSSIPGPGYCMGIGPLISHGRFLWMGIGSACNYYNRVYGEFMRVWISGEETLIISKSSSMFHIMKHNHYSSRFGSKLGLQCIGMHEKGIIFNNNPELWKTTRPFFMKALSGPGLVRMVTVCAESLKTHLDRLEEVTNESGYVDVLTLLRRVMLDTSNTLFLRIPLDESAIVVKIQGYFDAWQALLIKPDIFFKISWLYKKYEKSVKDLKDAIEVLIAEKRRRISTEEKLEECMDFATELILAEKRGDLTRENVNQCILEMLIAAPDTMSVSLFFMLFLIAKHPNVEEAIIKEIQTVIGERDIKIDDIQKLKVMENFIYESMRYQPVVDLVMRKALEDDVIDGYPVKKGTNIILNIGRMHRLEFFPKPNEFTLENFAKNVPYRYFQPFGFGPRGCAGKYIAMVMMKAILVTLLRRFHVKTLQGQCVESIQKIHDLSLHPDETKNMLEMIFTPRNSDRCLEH

[10] = qHTS assay to identify aromatase inhibitors - cell viability counter screen (AID 743084);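 further: cells stimulated with testosterone during compound exposure; nearly all actives have a fitted effect of over 55% in size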
[11] = target: Aryl hydrocarbon receptor (Homo sapiens) (UniProt P35869); test: qHTS assay to identify small molecule that activate the aryl hydrocarbon receptor (AhR) signaling pathway (AID 743085); further: nearly all actives have a fitted effect of over 15% in size; further: potency means the concentration at half of the fitted maximal effect;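 on activation: HG2L7.5c1 human HepG2 liver cells with stably integrated DRE-driven firefly reporter; series mostly up to about 70 µM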
Aryl hydrocarbon receptor (Homo sapiens), sequence (P35869 whole entry, looked up): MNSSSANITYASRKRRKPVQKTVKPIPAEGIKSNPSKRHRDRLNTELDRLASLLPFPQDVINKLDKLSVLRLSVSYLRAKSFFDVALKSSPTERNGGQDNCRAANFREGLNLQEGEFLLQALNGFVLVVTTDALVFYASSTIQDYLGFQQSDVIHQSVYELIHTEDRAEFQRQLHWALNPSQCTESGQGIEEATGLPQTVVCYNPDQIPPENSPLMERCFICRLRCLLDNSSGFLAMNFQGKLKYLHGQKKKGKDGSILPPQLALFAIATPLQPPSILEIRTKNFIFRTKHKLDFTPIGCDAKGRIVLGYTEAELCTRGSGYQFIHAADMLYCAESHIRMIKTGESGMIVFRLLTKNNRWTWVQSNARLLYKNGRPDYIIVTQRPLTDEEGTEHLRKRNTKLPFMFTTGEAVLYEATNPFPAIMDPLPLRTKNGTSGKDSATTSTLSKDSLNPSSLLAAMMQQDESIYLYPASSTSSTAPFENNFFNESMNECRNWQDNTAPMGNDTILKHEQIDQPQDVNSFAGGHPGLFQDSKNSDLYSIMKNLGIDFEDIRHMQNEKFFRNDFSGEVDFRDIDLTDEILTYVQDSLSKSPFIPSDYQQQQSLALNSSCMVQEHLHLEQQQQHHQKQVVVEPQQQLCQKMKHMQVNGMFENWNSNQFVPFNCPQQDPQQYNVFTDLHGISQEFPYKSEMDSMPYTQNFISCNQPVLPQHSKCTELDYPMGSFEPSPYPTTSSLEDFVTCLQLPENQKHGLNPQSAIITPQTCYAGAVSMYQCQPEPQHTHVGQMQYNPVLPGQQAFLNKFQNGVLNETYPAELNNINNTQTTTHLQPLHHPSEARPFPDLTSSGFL
Outline: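 Steps: seed HepG2-AhR-luc cells; allow 5 h at 37C; pin-transfer test compound or vehicle; incubate 24 h at 37C; add viability dye (30 min, 37C) and read fluorescence; add luciferase substrate (30 min, RT) and read luminescence.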

[12] = qHTS assay to identify small molecule that activate the aryl hydrocarbon receptor (AhR) signaling pathway - cell viability counter screen (AID 743086);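 further: HepG2 liver cells carrying the AhR DRE luciferase reporter; series mostly up to about 70 µM; nearly all actives have a fitted effect of over 45% in size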
Outline: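 Cytotoxicity counter screen: CellTiter-Fluor signal (30 min, 37 C) in 4000 HepG2 cells/well carrying the DRE-luciferase reporter, following 24 h compound exposure at 37 C.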

[13] = target: Peroxisome proliferator-activated receptor gamma (Homo sapiens) (UniProt P37231); test: qHTS assay to identify small molecule agonists of the peroxisome proliferator-activated receptor gamma (PPARg) signaling pathway (AID 743094; active means well fitted activation curve with a large enough effect in the signal ratio in the repeat runs, not every such curve was filed as active; inconclusive means weak or mixed curves, or effect the other way; inactive means no such curve, though single readings can be large or run the other way; the % refers to the signal ratio)
Peroxisome proliferator-activated receptor gamma (Homo sapiens), sequence (P37231 whole entry, looked up): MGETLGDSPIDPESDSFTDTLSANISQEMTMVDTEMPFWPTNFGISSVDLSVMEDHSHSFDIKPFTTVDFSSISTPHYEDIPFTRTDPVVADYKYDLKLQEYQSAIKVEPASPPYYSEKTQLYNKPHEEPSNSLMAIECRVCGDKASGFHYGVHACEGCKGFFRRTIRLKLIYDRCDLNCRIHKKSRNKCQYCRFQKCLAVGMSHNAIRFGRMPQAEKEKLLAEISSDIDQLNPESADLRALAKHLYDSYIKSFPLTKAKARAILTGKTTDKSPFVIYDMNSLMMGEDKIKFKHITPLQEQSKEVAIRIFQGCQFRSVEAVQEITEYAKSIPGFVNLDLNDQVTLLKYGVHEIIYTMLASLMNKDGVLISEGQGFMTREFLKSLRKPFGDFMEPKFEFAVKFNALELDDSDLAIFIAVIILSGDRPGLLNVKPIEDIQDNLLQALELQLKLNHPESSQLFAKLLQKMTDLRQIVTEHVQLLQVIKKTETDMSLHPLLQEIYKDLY
Outline: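 Compounds dissolved in DMSO were added to PPARg UAS-bla HEK293H cells for 17 h at 37C, and reporter expression was quantified by fluorescence intensity after 1 h with LiveBLAzer B/G FRET substrate.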

[14] = target: Peroxisome proliferator-activated receptor gamma (Homo sapiens) (UniProt P37231); test: qHTS assay to identify small molecule antagonists of the peroxisome proliferator-activated receptor gamma (PPARg) signaling pathway (AID 743191; calls by dose curve; further: series mostly up to about 63 µM; nearly all actives have a fitted effect of over 30% in size)
Outline: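 Beta-lactamase reporter under UAS control in HEK293H PPARg-bla cells; compound treatment 17 h at 37C. Read-out: fluorescence intensity after 1 h room-temperature incubation with LiveBLAzer B/G FRET substrate.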

[15] = qHTS assay to identify small molecule antagonists of the peroxisome proliferator-activated receptor gamma (PPARg) signaling pathway - cell viability counter screen (AID 743194); further: nearly all actives have a fitted effect of over 55% in size
Outline: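 Viability was measured as CellTiter-Glo luminescence in GeneBLAzer PPARg UAS-bla HEK293H cells. These cells had been exposed 17 h at 37 C to compounds together with rosiglitazone at 50 nM final, with the beta-lactamase readout taken in the same wells.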

[16] = qHTS assay for small molecule agonists of the antioxidant response element (ARE) signaling pathway (AID 743202; active means well fitted activation curve with a large enough effect in the signal ratio in the repeat runs, not every such curve was filed as active; inconclusive means weak or mixed curves, or effect the other way; inactive means no such curve, though single readings can be large or run the other way; the % refers to the signal ratio)
Outline: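 An ARE-responsive beta-lactamase gene stably integrated in HepG2 cells serves as reporter. After 5 h plating and 16 h compound incubation at 37 C, fluorescence of the B/G FRET substrate was measured.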

[17] = qHTS assay for small molecule agonists of the antioxidant response element (ARE) signaling pathway - cell viability counter screen (AID 743203; calls by dose curve; further: nearly all actives have a fitted effect of over 55% in size)
Outline: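 Following 16 hrs of compound treatment at 37C, HepG2 cells with an ARE-controlled beta-lactamase gene were lysed with CellTiter-Glo. Luminescence was read after 30 min at room temperature.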

[18] = qHTS assay for small molecule activators of the heat shock response signaling pathway - cell viability counter screen (AID 743209); further: nearly all actives have a fitted effect of over 50% in size
Outline: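 Readout: CellTiter-Glo luminescence, 30 min at room temperature. System: HSE-bla HeLa cells, 1500/well, plated overnight. Treatment: compounds in DMSO, 5 h at 37 C.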

[19] = qHTS assay for small molecule activators of the heat shock response signaling pathway (AID 743210; active means well fitted activation curve with a large enough effect in the signal ratio in the repeat runs, with a control signal flat, not every such curve was filed as active; inconclusive means weak or mixed curves; the % refers to the signal ratio;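 further: HeLa cells with beta-lactamase reporter driven by heat shock elements; series mostly up to about 63 µM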)
Outline: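 In HSE-bla HeLa cells, 5 h compound incubation (37 C) precedes addition of LiveBLAzer B/G substrate; after 2.5 h at room temperature, fluorescence intensity indicates reporter induction.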

Measured: Potency

COc1ccc2[nH]cc(CCNC(C)=O)c2c1
inactive and 55.3 µM (active): [7]
not listed: [19]
inactive: all other assays above

NNC(=O)c1ccncc1
active: [11] 13.3 µM
not listed: [19]
inactive: all other assays above

N=C(N)c1ccc(OCCCCCOc2ccc(C(=N)N)cc2)cc1
active: [1] 60.8 µM and 46.4 µM | [2] 26.6 µM and 60.8 µM and 58.4 µM | [4] 12 µM [inconclusive] and 15.4 µM [inconclusive] and 46.8 µM [inconclusive] | [8] 11.9 µM and 46.4 µM | Aromatase (Homo sapiens) 26.1 µM
not listed: [7] | [11] | [14] | [16] | [19]
inactive: all other assays above

Cc1ccc(C)c(OCCCC(C)(C)C(=O)O)c1
inactive and 48.9 µM (active): [11]
not listed: [13] | [14] | [19]
inactive: all other assays above

CCCC(O)C(CC)CO (stereo not given)
not listed: [19]
inactive: all other assays above

Cc1cn([C@H]2C[C@H](N=[N+]=[N-])[C@@H](CO)O2)c(=O)[nH]c1=O
inactive and 17.7 µM (active): [7]
not listed: [19]
inactive: all other assays above

CC(=O)Nc1nnc(S(N)(=O)=O)s1
inactive: all assays above

CC(=O)NS(=O)(=O)c1ccc(N)cc1
not listed: [13] | [14]
inactive: all other assays above

Cn1c(=O)c2[nH]cnc2n(C)c1=O
inactive and 30.6 µM (active): [3]
not listed: [14]
inactive: all other assays above

CC(O)C(=O)O (stereo not given)
not listed: [13] | [14] | [19]
inactive: all other assays above

CCCCOC(=O)CC(CC(=O)OCCCC)(OC(C)=O)C(=O)OCCCC
not listed: [2] | [4] | [6] | [7] | [8]
inactive: all other assays above

Cc1ccc(O)cc1
not listed: [4] | [6] | [7] | [8]
inactive: all other assays above

CCCCCCCCCCCCCCCC(=O)O
not listed: [4] | [6] | [7] | [8]
inactive: all other assays above

Cc1ccccc1C(OCCN(C)C)c1ccccc1 (stereo not given)
active: [2] 21.1 µM and 27.3 µM
not listed: [1] | [19]
inactive: all other assays above

CCCN(CCC)S(=O)(=O)c1ccc(C(=O)O)cc1
not listed: [4] | [6] | [7] | [8] | [19]
inactive: all other assays above

O=C(O)C(=O)O
not listed: [2] | [3] | [4] | [6] | [7] | [8] | [19]
inactive: all other assays above

C[C@]12C=CC(=O)C=C1CC[C@@H]1[C@@H]2[C@@H](O)C[C@@]2(C)[C@H]1CC[C@]2(O)C(=O)CO
not listed: [4] | [8] | [13] | [14]
inactive: all other assays above

Nc1ccc(S(=O)(=O)Nc2nccs2)cc1
not listed: [2] | [3] | [19]
inactive: all other assays above

C/C=C/c1ccc(OC)cc1
not listed: [4] | [6] | [7] | [8] | [14] | [19]
inactive: all other assays above

CNC[C@H](O)c1cccc(O)c1
inactive and 3.89 µM (active): [5]
not listed: [4] | [6] | [7] | [8] | [13] | [14] | [19]
inactive: all other assays above

O=S(=O)(O)c1ccc2cc(O)ccc2c1
not listed: [4] | [6] | [7] | [8]
inactive: all other assays above

O=C(O)c1cccc([N+](=O)[O-])c1
not listed: [4] | [6] | [7] | [8] | [13] | [14]
inactive: all other assays above
